The values below come from PubChem BioAssay (Tox21).

A short description of experiment [1]: qHTS assay to identify small molecule antagonists of the sonic hedgehog signaling (Shh) pathway (AID 1259369; calls by dose curve; note: nearly all actives have a fitted effect of over 45% in size; note: potency is the fitted concentration of half-maximal effect). In short, it runs like this:
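For antagonist detection, the reporter line received test compounds together with conditioned medium, incubated 24hr at 37 C, 5% CO2, then luminescence was recorded following 30min room-temperature luciferase reagent incubation.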

A short description of experiment [2]: qHTS assay to identify small molecule agonists of the androgen receptor (AR) signaling pathway in the presence of an antagonist - cell viability counter screen (AID 1259379). Note: nearly all actives have a fitted effect of over 25% in size. Note: potency is the fitted concentration of half-maximal effect. In outline: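 Seed MDA-kb2 at 3,000 cells/well; incubate 5 hr, 37C, 0% CO2. Add nilutamide to 3.0uM final, then pin compounds at 15 concentrations. Incubate 16 hr. Add CellTiter-Fluor at 15 hr, read fluorescence after 1 hr.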
(In qHTS, concentration-response curves come from the screen itself.)

The nature of experiment [3]: qHTS assay to identify small molecule agonists of the estrogen receptor beta (ER-beta) signaling pathway - cell viability counter screen (AID 1259380). Note: nearly all actives have a fitted effect of over 30% in size. Note: potency is the fitted concentration of half-maximal effect. In short, it runs like this:
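CellTiter-Glo read, 30 min RT, same wells as bla assay; cells ER-beta-UAS-bla HEK293T; 16 hr compound, 37C; medium 2% charcoal-stripped FBS.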

Experiment [4] in a line: qHTS assay to identify small molecule antagonists of the estrogen receptor beta (ER-beta) signaling pathway - cell viability counter screen (AID 1259382). Note: nearly all actives have a fitted effect of over 55% in size. Note: potency is the fitted concentration of half-maximal effect. In outline:
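In this multiplexed counter screen, cells were seeded at 2,000 per well in medium with 2% charcoal-stripped FBS and incubated 6 hr before compound and 1nM final E2 were added. Sixteen hours later, ATP-based luminescence reported viability.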

Experiment [5] in a line: qHTS assay to identify small molecule agonists or antagonists of the thyroid stimulating hormone receptor (TSHR) signaling pathway - wild type cell line counter screen (AID 1259384; calls by dose curve). In short, it runs like this:
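Counter screen in untransfected Hek293: compounds (15-point titration, triplicate) plus phosphodiesterase inhibitor Ro20-1724 added after 18 h plating; 30 min RT. Intracellular cAMP via competitive d2/cryptate immunoassay, 1 h incubation.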

For experiment [6], the target named is Thyrotropin receptor (Homo sapiens) (UniProt P16473). Description: qHTS assay to identify small molecule antagonists of the thyroid stimulating hormone receptor (TSHR) signaling pathway (AID 1259385; calls by dose curve; note: nearly all actives have a fitted effect of over 20% in size). In short, it runs like this: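 Antagonist mode: compound-treated TSHR-expressing HEK293 cells were stimulated with 1.5 ng/mL TSH (final) in presence of Ro20-1724 for 30 min at RT. HTRF cAMP detection after 1 h; each compound tested at 15 concentrations, triplicate.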

Experiment [7] is described as follows: qHTS assay to identify small molecule agonists of the estrogen receptor alpha (ER-alpha) signaling pathway in the presence of an antagonist - cell viability counter screen (AID 1259386).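 Note: cells exposed to compounds for 22 h at 37 °C before the viability read; nearly all actives have a fitted effect of over 30% in size.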 Note: potency is the fitted concentration of half-maximal effect. In outline: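 Viability counter screen using VM7Luc4E2 (full-length ER-alpha, four ERE-luciferase). The cells were treated with compounds alongside ICI-182,780 10.0nM for 22hr, and live-cell protease fluorescence was quantified with CellTiter-Fluor.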

The target in experiment [8] is Estrogen receptor (Homo sapiens) (UniProt P03372). As to the kind of experiment: qHTS assay to identify small molecule agonists of the estrogen receptor alpha (ER-alpha) signaling pathway in the presence of an antagonist (AID 1259383; calls by dose curve; note: top concentration of the series differs between compounds; nearly all actives have a fitted effect of over 15% in size). In outline: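 Stably transfected VM7Luc4E2 reporter cells, kept 5 days in charcoal-stripped serum, received ICI-182,780 at 10.0nM final before compound addition. Following 22hr incubation at 37C and 5% CO2, luciferase signal was read by luminescence.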

Structures are written as SMILES. Where “and” joins values, the source holds several entries; their conditions need not be identical. Equal values may be shown once. Inconclusive results are not listed. Where a structure was tested more than once in an assay, its records may differ in their call. Calls of active or inactive are those of the source. Unless noted, calls come from the whole dose curve; as a rule, active = well fitted curve in the direction sought with a large enough effect in the repeat runs; inconclusive = weak or mixed curves; inactive = no such curve, though single readings can be large; an effect the other way counts as inactive or inconclusive.

Chain of Thyrotropin receptor (Homo sapiens) (P16473 whole entry, looked up): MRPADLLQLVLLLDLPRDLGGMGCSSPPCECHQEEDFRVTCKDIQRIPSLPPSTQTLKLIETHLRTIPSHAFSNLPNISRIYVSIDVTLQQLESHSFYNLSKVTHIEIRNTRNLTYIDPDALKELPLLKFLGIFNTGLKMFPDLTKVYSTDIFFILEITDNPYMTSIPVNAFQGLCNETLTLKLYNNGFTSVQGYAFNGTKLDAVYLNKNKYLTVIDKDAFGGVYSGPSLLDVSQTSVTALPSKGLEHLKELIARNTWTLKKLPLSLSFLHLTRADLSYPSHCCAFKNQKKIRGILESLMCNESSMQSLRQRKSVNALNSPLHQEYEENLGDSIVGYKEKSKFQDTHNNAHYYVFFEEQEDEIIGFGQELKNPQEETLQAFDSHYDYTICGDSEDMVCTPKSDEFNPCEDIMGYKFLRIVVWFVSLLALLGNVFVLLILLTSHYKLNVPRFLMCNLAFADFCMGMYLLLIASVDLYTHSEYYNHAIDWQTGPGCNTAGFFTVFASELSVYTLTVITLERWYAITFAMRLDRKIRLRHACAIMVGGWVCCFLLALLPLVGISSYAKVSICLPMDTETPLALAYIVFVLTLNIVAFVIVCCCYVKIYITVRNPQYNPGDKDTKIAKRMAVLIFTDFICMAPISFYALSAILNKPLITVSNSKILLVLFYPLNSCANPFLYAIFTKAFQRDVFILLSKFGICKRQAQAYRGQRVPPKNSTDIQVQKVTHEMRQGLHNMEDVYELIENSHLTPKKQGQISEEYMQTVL
Chain of Estrogen receptor (Homo sapiens) (P03372 whole entry, looked up): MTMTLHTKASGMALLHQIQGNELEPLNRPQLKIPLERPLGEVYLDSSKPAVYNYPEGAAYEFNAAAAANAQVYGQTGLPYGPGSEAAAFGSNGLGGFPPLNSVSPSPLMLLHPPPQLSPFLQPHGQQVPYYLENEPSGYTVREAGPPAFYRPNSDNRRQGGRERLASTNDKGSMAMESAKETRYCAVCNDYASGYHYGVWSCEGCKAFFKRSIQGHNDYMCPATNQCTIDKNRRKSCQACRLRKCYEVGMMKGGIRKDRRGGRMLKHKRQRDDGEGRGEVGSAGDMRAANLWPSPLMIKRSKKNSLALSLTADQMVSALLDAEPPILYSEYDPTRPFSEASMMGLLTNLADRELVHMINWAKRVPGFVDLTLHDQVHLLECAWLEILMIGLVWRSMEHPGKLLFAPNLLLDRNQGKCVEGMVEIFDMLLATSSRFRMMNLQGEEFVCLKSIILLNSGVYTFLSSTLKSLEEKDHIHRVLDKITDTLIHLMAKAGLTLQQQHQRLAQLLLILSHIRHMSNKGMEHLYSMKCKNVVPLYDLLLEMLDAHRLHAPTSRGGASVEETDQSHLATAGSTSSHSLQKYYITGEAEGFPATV

On to `CN1[C@@H]2CC(OC(=O)[C@H](CO)c3ccccc3)C[C@H]1[C@@H]1O[C@@H]12` (stereo not given in full), for which the Potency result in experiment [1], in experiment [2], in experiment [3], in experiment [4], in experiment [5] and in experiment [6] was “inactive” each time. For the same compound, the Potency entry in experiment [7] is “inactive”.

Regarding `CC(C)c1c(C(=O)Nc2ccccc2)c(-c2ccccc2)c(-c2ccc(F)cc2)n1CC[C@@H](O)C[C@@H](O)CC(=O)O`, the Potency result in experiment [1], in experiment [2], in experiment [5], in experiment [6] and in experiment [7] was “inactive” throughout. The Potency was 11.7 µM (active) and 25.5 µM (active) in experiment [3]; 13.2 µM (active) and 32.1 µM (active) in experiment [4].

Consider `CC1(C)S[C@@H]2[C@H](NC(=O)[C@H](N)c3ccccc3)C(=O)N2[C@H]1C(=O)O`, for which the Potency entry in experiment [1], in experiment [2], in experiment [3], in experiment [4], in experiment [5] and in experiment [6] was “inactive” throughout. In addition, the Potency result in experiment [7] was “inactive”.

On to `F[B-](F)(F)F`, for which the Potency entry in experiment [1], in experiment [2], in experiment [4], in experiment [5], in experiment [6] and in experiment [7] was “inactive” throughout. The Potency result in experiment [3] was “inactive and 62 µM (active)”.

In the case of `Cc1cccc(C)c1`, the Potency result in experiment [1], in experiment [2], in experiment [3], in experiment [4], in experiment [5] and in experiment [6] was “inactive” each time. Further, the Potency entry in experiment [7] was “inactive”.

With `O=C1c2c(O)cccc2Cc2cccc(O)c21`, the Potency entry in experiment [1], in experiment [2], in experiment [3], in experiment [4], in experiment [5] and in experiment [6] was “inactive” in each case. The Potency result in experiment [7] is “inactive”.

For the compound `CCCCC1(COC(=O)CCC(=O)O)C(=O)N(c2ccccc2)N(c2ccccc2)C1=O`, the Potency entry in experiment [1], in experiment [2], in experiment [3], in experiment [4], in experiment [5] and in experiment [6] was “inactive” throughout. Further, the Potency result in experiment [7] is “inactive”.

As to `CN1CCc2cccc3c2[C@H]1Cc1ccc(O)c(O)c1-3`, the Potency in experiment [1] is 2.87 µM (active) and 18.8 µM (active); in experiment [2] it was 55 µM (active) and 22.8 µM (active) and 26.6 µM (active); in experiment [3], 55 µM (active) and 20.4 µM (active); in experiment [4], 30.9 µM (active) and 20.4 µM (active) and inactive; in experiment [7], 49.1 µM (active) and 22.8 µM (active) and 26.6 µM (active). The Potency result in experiment [5] and in experiment [6] was “inactive” in each case.

`CCOC(N)=O`: the Potency result in experiment [1], in experiment [2], in experiment [3], in experiment [4], in experiment [5] and in experiment [6] was “inactive” each time. In addition, in experiment [7], the Potency entry was “inactive”.

As for `Cc1ncc([N+](=O)[O-])n1CCO`, the Potency result in experiment [1], in experiment [2], in experiment [3], in experiment [4], in experiment [8] and in experiment [5] was “inactive” in each case. Besides, the Potency result in experiment [6] and in experiment [7] was “inactive” in each case.

Turning to `Oc1ccccc1`, the Potency result in experiment [1], in experiment [2], in experiment [3], in experiment [4], in experiment [5] and in experiment [6] was “inactive” each time. In addition, the Potency entry in experiment [7] is “inactive”.

As for `CC(=O)CCC(=O)O`, the Potency entry in experiment [1], in experiment [2], in experiment [3], in experiment [4], in experiment [5] and in experiment [6] was “inactive” throughout. For the same compound, in experiment [7], the Potency entry is “inactive”.

For `C=CCc1ccc(O)c(OC)c1`, the Potency entry in experiment [1], in experiment [2], in experiment [3], in experiment [4], in experiment [5] and in experiment [6] was “inactive” throughout. Further, in experiment [7], the Potency entry is “inactive”.

As to `CN[C@H]1CC[C@@H](c2ccc(Cl)c(Cl)c2)c2ccccc21`, the Potency is 18.8 µM (active) in experiment [1], 29.8 µM (active) in experiment [3] and 18.8 µM (active) in experiment [4]. Besides, the Potency entry in experiment [2], in experiment [5], in experiment [6] and in experiment [7] was “inactive” in each case.

For `CS(=O)(=O)OCCCCOS(C)(=O)=O`, the Potency result in experiment [1], in experiment [2], in experiment [3], in experiment [4], in experiment [8] and in experiment [5] was “inactive” in each case. The Potency entry in experiment [6] and in experiment [7] was “inactive” each time.

For `Cc1ncc([N+](=O)[O-])n1C`, the Potency entry in experiment [1], in experiment [2], in experiment [3], in experiment [4], in experiment [5] and in experiment [6] was “inactive” each time. Besides, the Potency entry in experiment [7] was “inactive”.

As to `O=C1NS(=O)(=O)c2ccccc21`, the Potency result in experiment [1], in experiment [2], in experiment [3], in experiment [4], in experiment [5] and in experiment [6] was “inactive” throughout. For the same compound, in experiment [7], the Potency entry was “inactive”.

Turning to `CN(C)C(=O)Nc1ccc(Cl)c(Cl)c1`, the Potency result in experiment [1], in experiment [2], in experiment [3], in experiment [4], in experiment [5] and in experiment [6] was “inactive” throughout. Also, the Potency entry in experiment [7] was “inactive”.

Turning to `CC12CCC(CC1)C(C)(C)O2`, the Potency entry in experiment [1], in experiment [2], in experiment [3], in experiment [4], in experiment [5] and in experiment [6] was “inactive” in each case. For the same compound, the Potency result in experiment [7] was “inactive”.

Regarding `CCCCCCc1ccc(O)cc1O`, the Potency in experiment [1] was 43.4 µM (active); in experiment [3], 48.7 µM (active) and 48.6 µM (active); in experiment [4], 48.7 µM (active) and inactive. The Potency entry in experiment [2], in experiment [5], in experiment [6] and in experiment [7] was “inactive” throughout.

For `CCN(Cc1c(F)cccc1Cl)c1c([N+](=O)[O-])cc(C(F)(F)F)cc1[N+](=O)[O-]`, the Potency result in experiment [1], in experiment [2] and in experiment [7] was “inactive” each time. Besides, the results for the Potency in experiment [3] and in experiment [4] were 30.6 µM (active) and 43.3 µM (active), respectively.

Take `Nc1ccc([N+](=O)[O-])cc1O`: the Potency in experiment [2] is 30.6 µM (active); in experiment [7], 27.3 µM (active). The Potency entry in experiment [4] is “inactive”.
